Measurements: PMC4336329 (PLoS ONE, 2015)
Out of some 310,000 compounds screened, about 14,000 (4.5%) showed an effect of 50% or more. Effects have a minus sign here. Many of the other results were omitted from the sample, so strong results are more common in it than they were.
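Note: peak tail current of the secondary pulse compared with the same well before compound.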

The compounds below were run against human ether-à-go-go-related gene (hERG) potassium channel (human, UniProt Q12809) (assay: primary screen, population patch clamp on CHO cells stably expressing hERG; higher = less effect of the substance).
human ether-à-go-go-related gene (hERG) potassium channel, sequence (Q12809 whole entry, looked up): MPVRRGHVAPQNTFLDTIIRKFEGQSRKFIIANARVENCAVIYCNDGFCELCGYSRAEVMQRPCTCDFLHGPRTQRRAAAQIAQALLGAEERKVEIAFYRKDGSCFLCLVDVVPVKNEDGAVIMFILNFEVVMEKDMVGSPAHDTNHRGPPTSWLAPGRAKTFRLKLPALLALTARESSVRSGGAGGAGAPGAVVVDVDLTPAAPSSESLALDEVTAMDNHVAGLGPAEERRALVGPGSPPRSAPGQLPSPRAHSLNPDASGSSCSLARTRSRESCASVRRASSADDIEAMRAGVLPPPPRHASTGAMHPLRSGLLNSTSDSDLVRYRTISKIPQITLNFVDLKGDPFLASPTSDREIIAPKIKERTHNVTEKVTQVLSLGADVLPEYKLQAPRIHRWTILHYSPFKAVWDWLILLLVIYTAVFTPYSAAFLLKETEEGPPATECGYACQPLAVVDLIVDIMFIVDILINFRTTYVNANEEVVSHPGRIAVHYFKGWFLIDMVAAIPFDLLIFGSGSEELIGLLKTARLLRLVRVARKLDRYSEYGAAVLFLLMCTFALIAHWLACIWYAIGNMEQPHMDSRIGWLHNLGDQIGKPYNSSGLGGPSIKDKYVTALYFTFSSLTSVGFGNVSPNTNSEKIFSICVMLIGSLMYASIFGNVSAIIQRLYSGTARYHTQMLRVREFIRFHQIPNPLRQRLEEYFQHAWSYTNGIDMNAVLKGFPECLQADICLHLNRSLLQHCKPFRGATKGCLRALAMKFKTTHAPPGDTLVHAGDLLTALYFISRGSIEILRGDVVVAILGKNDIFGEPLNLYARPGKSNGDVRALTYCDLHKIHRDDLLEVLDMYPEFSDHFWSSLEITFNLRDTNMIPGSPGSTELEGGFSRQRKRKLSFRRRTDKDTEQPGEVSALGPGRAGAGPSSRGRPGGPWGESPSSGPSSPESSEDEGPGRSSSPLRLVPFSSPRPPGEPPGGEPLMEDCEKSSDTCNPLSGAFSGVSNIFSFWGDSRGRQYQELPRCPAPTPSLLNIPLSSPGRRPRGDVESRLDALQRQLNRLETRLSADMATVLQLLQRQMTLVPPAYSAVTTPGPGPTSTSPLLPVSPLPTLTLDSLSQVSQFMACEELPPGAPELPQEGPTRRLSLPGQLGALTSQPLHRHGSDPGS
With CCC(C)(C)n1nnnc1C(c1ccccc1OC)N1CCN(C(=O)c2ccco2)CC1 (stereo not shown) the “hERG current change (%, negative = inhibition) at 10uM” value was -32.6%.
CN1N=C(C(=O)N2CCc3c([nH]c4ccccc34)C2c2ccccc2Cl)CCC1=O (stereo not shown) was tested, and the “hERG current change (%, negative = inhibition) at 10uM” value was -36.9%.
COC(=O)c1ccc(CSc2nnc(NC(=O)C3CCCO3)s2)cc1 (stereo not shown) was tested, and the “hERG current change (%, negative = inhibition) at 10uM” value was -23.5%.
With Cc1ccccc1/C=C/C(=O)NCC(=O)N1CCC(N(C)C2CCCCC2C)CC1 (stereo not shown) the “hERG current change (%, negative = inhibition) at 10uM” value was -72.1%.
With CCOC(=O)N1CCN(C(=O)CCc2ccccc2)CC1 the “hERG current change (%, negative = inhibition) at 10uM” value was 5.12%.
In the case of Cn1nc(-c2ccc(Cl)cc2)c2cc(C(=O)NC3CC3)sc21, the “hERG current change (%, negative = inhibition) at 10uM” value is reported as -1.54%.
With COc1ccc(N2CCN(CCNC(=O)Nc3ccc(C)c(Cl)c3)CC2)cc1 the “hERG current change (%, negative = inhibition) at 10uM” value was 15.9%.
For O=C(Cc1ccccc1)NCc1ccc(-n2cccc2)cc1, the “hERG current change (%, negative = inhibition) at 10uM” value was 29.3%.
With Clc1ccc(Cl)c(OCCCCN2CCNCC2)c1.O=C(O)C(=O)O the “hERG current change (%, negative = inhibition) at 10uM” value was -17.4%.
With CC(C)C(c1nnnn1Cc1ccc(F)cc1)N1CCN(C2CCCC2)CC1 (stereo not shown) the “hERG current change (%, negative = inhibition) at 10uM” value was -38.2%.
Cc1ccc(-c2c[n+](CC(=O)Nc3ccccc3)c3n2CCC3)cc1.[Cl-] was tested, and the “hERG current change (%, negative = inhibition) at 10uM” value was -27.8%.
In the case of CCOC(=O)c1nc(NCc2cccnc2)c2ccccc2n1, the “hERG current change (%, negative = inhibition) at 10uM” value is reported as -15.3%.
Cc1cccc(-n2c(O)c(C=NC3CCS(=O)(=O)C3)c3ccccc3c2=O)c1C (stereo not shown) was tested, and the “hERG current change (%, negative = inhibition) at 10uM” value was -54.1%.
In the case of COc1ccc(/C=N/Nc2nnc(C)n2N)cc1OC(C)=O.Cl, the “hERG current change (%, negative = inhibition) at 10uM” value is reported as 14.3%.
With Cc1ccc(NC(=O)CN(C)Cc2cc(=O)n3ccsc3n2)cc1 the “hERG current change (%, negative = inhibition) at 10uM” value was -7.66%.
In the case of C=C(C)c1cccc(C(C)(C)NC(=O)N2CCN(CC)CC2)c1, the “hERG current change (%, negative = inhibition) at 10uM” value is reported as 7.13%.
O=C(NCC1(N2CCCCC2)CCCCC1)c1cccc(NS(=O)(=O)c2ccccc2)c1 was tested, and the “hERG current change (%, negative = inhibition) at 10uM” value was -64.4%.
CC(C)(C)NC(=O)c1ccc(COCC(F)(F)F)o1 was tested, and the “hERG current change (%, negative = inhibition) at 10uM” value was -4.16%.
For COc1ccc(-n2nnnc2SCc2nc3ccccc3s2)cc1, the “hERG current change (%, negative = inhibition) at 10uM” value was -5.94%.
In the case of O=C(CC12CC3CC(CC(C3)C1)C2)NC(=S)N1CCCCC1, the “hERG current change (%, negative = inhibition) at 10uM” value is reported as 26.6%.
With O=C(CNC(=O)c1ccc(S(=O)(=O)N2CCCC2)cc1)N/N=C/c1c(Cl)cccc1Cl the “hERG current change (%, negative = inhibition) at 10uM” value was 6.64%.
In the case of C/C(=N/NC(N)=S)c1cc2ccc(O)cc2oc1=O, the “hERG current change (%, negative = inhibition) at 10uM” value is reported as 21.7%.
O=C(c1ccc2ccccc2c1)N1CCN(Cc2ccccc2)CC1 was tested, and the “hERG current change (%, negative = inhibition) at 10uM” value was -24.4%.
With Cc1ccc(NS(=O)(=O)c2ccc(C)c(C(=O)N3CCN(C)CC3)c2)cc1.Cl the “hERG current change (%, negative = inhibition) at 10uM” value was -14.8%.
For CC1(NC(=O)Nc2ccccc2)CCS(=O)(=O)C1 (stereo not shown), the “hERG current change (%, negative = inhibition) at 10uM” value was -53%.
In the case of O=C(c1cccnc1)N1CCN(c2c(Cl)cccc2[N+](=O)[O-])CC1, the “hERG current change (%, negative = inhibition) at 10uM” value is reported as -46%.
For COc1ccc(C(=O)Nn2cnc3ccccc3c2=O)cc1[N+](=O)[O-], the “hERG current change (%, negative = inhibition) at 10uM” value was -4.64%.
For COc1ccc(/C=N/NC(=S)Nc2ccccc2)cc1COc1ccc(Br)cc1, the “hERG current change (%, negative = inhibition) at 10uM” value was -1.6%.
In the case of Cc1ccc(C(=O)N2CCN(c3ccc(NC(=O)c4cccnc4Cl)cc3)CC2)cc1, the “hERG current change (%, negative = inhibition) at 10uM” value is reported as -27.8%.
With COc1ccc2[nH]c3c(c2c1)CCN1C(=O)N([C@@H](C)C(=O)NCc2ccccc2)C(=O)[C@]31C the “hERG current change (%, negative = inhibition) at 10uM” value was 2.42%.
CN(CC(=O)Nc1ccccc1Br)C(=O)c1ccc(-c2ccc(Cl)cc2)o1 was tested, and the “hERG current change (%, negative = inhibition) at 10uM” value was 5.51%.
In the case of CCN(CC)CC#CCC(O)(c1ccccc1)c1ccc(Br)cc1.Cl (stereo not shown), the “hERG current change (%, negative = inhibition) at 10uM” value is reported as -50.1%.
In the case of COc1ccc(N2CCN(CC(O)COCc3ccccc3)CC2)cc1.Cl (stereo not shown), the “hERG current change (%, negative = inhibition) at 10uM” value is reported as -25.2%.
With BrC(/C=C\c1ccccc1)=N/Nc1nc(N2CCOCC2)nc(N2CCOCC2)n1 the “hERG current change (%, negative = inhibition) at 10uM” value was -39%.
For N#CCCn1cc(C(=O)Nc2ccc(F)cc2)c(-c2ccccc2)n1, the “hERG current change (%, negative = inhibition) at 10uM” value was -15.2%.
With COC(=O)c1ccc(C)c(NC(=O)CN2C(=O)c3ccccc3S2(=O)=O)c1 the “hERG current change (%, negative = inhibition) at 10uM” value was 6.46%.
In the case of CC(=O)Nc1cc(NC(C)=O)cc(-c2nc3ccccc3[nH]2)c1, the “hERG current change (%, negative = inhibition) at 10uM” value is reported as 3.84%.
In the case of O=C(CSc1ccccc1)Nc1cc(Cl)ccc1Oc1ccccc1, the “hERG current change (%, negative = inhibition) at 10uM” value is reported as -9.05%.
For CCN(CC)S(=O)(=O)c1ccc(N2CCCC2)c(NC(=O)c2ccc(OC)cc2OC)c1, the “hERG current change (%, negative = inhibition) at 10uM” value was -43%.
With CCCCn1c(N)c(N(CC)C(=O)CCNC(=O)NC23CC4CC(CC(C4)C2)C3)c(=O)[nH]c1=O the “hERG current change (%, negative = inhibition) at 10uM” value was 8.45%.
With COC(=O)CCC(=O)NC1CC(C)(C)Cc2c1cnn2-c1ccccc1 (stereo not shown) the “hERG current change (%, negative = inhibition) at 10uM” value was -12%.
Cc1ccccc1NC(=O)C1C2CCCCC21 (stereo not shown) was tested, and the “hERG current change (%, negative = inhibition) at 10uM” value was 6.99%.
For O=C(/C=C/c1ccccc1)N1CCN(Cc2nc3ccccc3c(=O)[nH]2)CC1, the “hERG current change (%, negative = inhibition) at 10uM” value was -64.7%.
With CC(C)(C)c1ccc(OCC(O)CN2CCN(C(=O)c3ccccc3)CC2)cc1.O=C(O)C(=O)O (stereo not shown) the “hERG current change (%, negative = inhibition) at 10uM” value was -50.7%.
For CCOC(=O)N1CCN(C(=O)/C(=C/c2cccs2)NC(=O)c2ccc(OC)c(OC)c2)CC1, the “hERG current change (%, negative = inhibition) at 10uM” value was -71.2%.
Cc1ccc(CN2C3CCCC2CC(NC(=O)c2ccc(C)cc2)C3)cc1 (stereo not shown) was tested, and the “hERG current change (%, negative = inhibition) at 10uM” value was -77.7%.
With CCOC(=O)c1c(NC(=O)CSc2nnc3c(n2)[nH]c2ccccc23)sc2c1CCN(C)C2 the “hERG current change (%, negative = inhibition) at 10uM” value was -6.08%.
With COC(=O)c1[nH]c2ccccc2c1NC(=O)CN1CCN(C/C=C/c2ccccc2)CC1 the “hERG current change (%, negative = inhibition) at 10uM” value was -76.4%.
For O=S(=O)(Cc1ccccc1)N1CCN(Cc2ccc(F)cc2Cl)CC1, the “hERG current change (%, negative = inhibition) at 10uM” value was 4.56%.
For COc1ccc(N2CCN(C(CNS(=O)(=O)c3ccccc3)c3ccccc3)CC2)cc1 (stereo not shown), the “hERG current change (%, negative = inhibition) at 10uM” value was -22.5%.
With CC1CN(C(=O)CCC(=O)NC2CCCCC2)c2ccccc2S1 (stereo not shown) the “hERG current change (%, negative = inhibition) at 10uM” value was -19.5%.
In the case of COc1cc(OC)cc(-c2sc3ccc(OC)cc3c2C#CCCO)c1, the “hERG current change (%, negative = inhibition) at 10uM” value is reported as 10.5%.
In the case of CCOC(=O)c1c(-c2ccccc2)csc1NC(=O)c1nn(CC)cc1Br, the “hERG current change (%, negative = inhibition) at 10uM” value is reported as 6.4%.
In the case of CN1CCN(c2nc(-c3ccccn3)nc3ccccc23)CC1, the “hERG current change (%, negative = inhibition) at 10uM” value is reported as -51.4%.
In the case of COCC1CCCN(C(=O)c2ccc3oc(Cc4ccc(Cl)cc4)nc3c2)C1 (stereo not shown), the “hERG current change (%, negative = inhibition) at 10uM” value is reported as -24.7%.
CCOc1ccccc1-n1c(SCC(=O)NC2CCCC2)nnc1-c1ccoc1C was tested, and the “hERG current change (%, negative = inhibition) at 10uM” value was -24%.
COc1ccc(-c2noc(C3CCCN(C(=O)c4cccs4)C3)n2)cc1 (stereo not shown) was tested, and the “hERG current change (%, negative = inhibition) at 10uM” value was -21.1%.
In the case of O=C1CC(c2ccccc2)CN1C(=O)c1cncc(Br)c1 (stereo not shown), the “hERG current change (%, negative = inhibition) at 10uM” value is reported as 5.75%.
